Assay outcomes deposited in PubChem by several laboratories.
The list is not random: actives were taken first. Their share in the collection is about 2.1%.
HIF-2a inh: blocks HIF-2a reporter activity; 786-0 RCC cells HIF-2a reporter, luciferase luminescence, overnight; inhibition, % at 18.8 µM; 360,000 tested, 0.72% active;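 active means inhibition of the luminescence signal of 40% or more relative to plate controls, in a single-dose primary screen at 18.75 µM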
PAX8 inh HTS: inhibitors of PAX8 transcriptional activity in RMG-I cells | AID 652154 | inhibition, % at 12.6 µM | 360,000 tested, 1.2% active | RMG-I TPO-luciferase reporter, SteadyGlo, 24 h;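 active means mean replicate inhibition at least 60% with every replicate also reaching 60%; inconclusive means only one of the two criteria is met; inactive means mean below 60% and not all replicates reaching 60%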;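 further: luciferase light reporting Pax8 driven TPO promoter activity; plate controls were median of neutral control wells for no effect and mitoxantrone controls for full effect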
KKLEB cytotox: CF airway cell cytotoxicity counter-screen | 360,000 tested, 0.36% active | activity change (cytotoxicity), % at 5 µM | AID 602141 | KKLEB CF airway cells viability, ATPlite luminescence, overnight; hits give low values; cells stimulated with P. aeruginosa culture filtrate;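 active means corrected activity change at or below -50% at 5 µM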
EWS-Fli block: blocks EWS/Fli oncoprotein-driven transcription | 350,000 tested, 0.67% active | AID 651661 | inhibition, % at 12.6 µM | A673 NR0B1-luciferase reporter, viability-normalised;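 active means mean inhibition of at least 50% after viability correction, with every replicate also passing that limit; inconclusive means mean reaches 50% but only one of two replicates passes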;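 further: firefly luciferase signal divided by Alamar Blue viability fluorescence both relative to DMSO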
CF NFkB inh: inhibitors of cystic fibrosis induced NF-kB. KKLEB NF-kB-GFP reporter, PAF-induced, GFP fluorescence overnight. inhibition, % at 5 µM. 360,000 tested, 0.86% active;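 active means at least 50% inhibition at 5 µM, scaled per plate between neutral and stimulator controls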;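 further: PAF is a Pseudomonas aeruginosa culture filtrate used as stimulus; plate controls were PAF-stimulated DMSO wells for no effect and unstimulated DMSO wells for full effect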
DNA binding: DNA binding small molecules; shares compounds with EWS-Fli block; salmon sperm DNA acridine orange fluorescence polarization; AC35, µM (titrated, usually from 68 µM), inactives show at the top dose activity change, negative = DNA binding; 640 tested, 2% active; AID 720586;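 active means fitted curve reaches a 35% signal fall AC35 below twice the sample's top valid tested dose, actives reach about 48 µM in these data; inactive means the rest, including activity in the rising direction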;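 further: lower polarization ratio signals compound binding to DNA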
An asterisk follows results filed as active; ? = inconclusive; / = no result shown.

SMILES	HIF-2a inh	PAX8 inh HTS	KKLEB cytotox	EWS-Fli block	CF NFkB inh	DNA binding
C[C@H]1CCCCO[C@H](CN(C)Cc2ccc(C(F)(F)F)cc2)[C@@H](C)CN([C@@H](C)CO)C(=O)c2cc(NC(=O)Nc3ccccc3)ccc2O1	/	59.9	/	64.6*	/	-8.7%
N#C[C@H]1[C@H](c2ccccc2-c2ccccc2)[C@H](CO)N1C(=O)NC1CCCCC1	/	-6.0	/	4.7	/	/
COc1ccc(-c2cc3c(=O)n(CC(=O)NCCCN4CCC(N5CCCCC5)CC4)ncn3n2)cc1	-60.5	-34.3	-9.4	-48.3	-0.1	/
COc1ccc(S(=O)(=O)Cc2ccc(C(=O)NCc3ccccc3)o2)cc1	1.8	4.3	5.9	1.7	-11.4	/
C[C@H]1CN([C@@H](C)CO)C(=O)Cc2cc(NS(C)(=O)=O)ccc2O[C@H]1CN(C)Cc1ccc(C(=O)O)cc1	/	-0.8	/	-1.7	/	/
COc1cccc(O)c1CN1CCC(C(=O)Nc2ccc(-c3cccc(C)c3)cc2)CC1	-4.5	31.9	-31.6	57.8*	20.4	4.5%
C[C@@H]1CN([C@@H](C)CO)C(=O)c2cc(NS(=O)(=O)c3ccc(Cl)cc3)ccc2O[C@@H](C)CCCCO[C@H]1CN(C)Cc1ccc(C(=O)O)cc1	/	7.9	/	-10.7	/	/
C[C@H]1CN([C@@H](C)CO)S(=O)(=O)c2ccc(C#Cc3ccncc3)cc2O[C@@H]1CN(C)S(=O)(=O)c1ccccc1	/	/	/	53.4*	/	-5.5%
O=C(c1ccccc1)N1CC(=O)N2[C@H](C1)[C@@H](c1ccc(C#CC3CC3)cc1)[C@@H]2CO	/	20.0	/	-5.7	/	/
C[C@@H]1CN([C@H](C)CO)C(=O)c2cc(NS(=O)(=O)c3ccc(Cl)cc3)ccc2O[C@@H]1CN(C)Cc1ccc(Cl)c(Cl)c1	/	-3.4	/	53.2*	/	0.3%
O=C(CN1C(=O)C(=O)c2ccccc21)c1ccc(Cl)cc1	8.3	13.6	8.3	60.3*	6.5	-8.3%
CCOc1ccc(N=Nc2ccc(O)c3ncccc23)cc1	7.2	35.4	7.2	57.8*	-38.3	-8.1%
Cc1ccc(S(=O)(=O)N(C)C[C@@H]2Oc3cc(C#Cc4ccncc4)ccc3S(=O)(=O)N([C@@H](C)CO)C[C@H]2C)cc1	/	82.6*	/	52.5*	/	-2.6%
COc1cc(-c2cnc3c(NC=O)cc(-c4cccc(NC(C)=O)c4)cn23)cc(OC)c1OC	26.1	105.1*	-66.8*	62.1*	83.8*	-10.4%
CN(C)c1ccc(N=Nc2ccc(C(=O)O)cc2)cc1	53.8*	56.2	2.0	65.4*	2.9	-3.1%
C[C@]12CCC(=O)C=C1CCC1C2CC[C@@]2(C)C1CCC21OCCO1 (stereo not given in full)	7.8	21.0	-3.3	5.1	6.1	/
C[C@@H]1CN([C@@H](C)CO)C(=O)c2cc(NS(=O)(=O)c3ccc(Cl)cc3)ccc2O[C@@H]1CN(C)Cc1ccc(C(=O)Nc2ccccc2N)cc1	/	/	/	53.2*	/	-2.1%
O=C1CN(S(=O)(=O)Cc2ccccc2)C[C@H]2[C@H](c3ccc(C#CCC4CCCC4)cc3)[C@@H](CO)N12	/	41.4	/	3.3	/	/
CCn1nc(C)cc1-c1nnc(SCC(=O)Nc2ccccc2)n1CCCOC	15.7	-19.2	2.8	0.0	0.1	/
Cc1ccc2c(=O)n3c(nc2c1)C(Cc1ccc(O)cc1)NC(=O)c1cc2ccccc2cc1-3 (stereo not given)	0.7	45.1	-10.7	53.2*	-6.8	-7.9%
NS(=O)(=O)c1ccc(N=Nc2ccc(O)c3ncccc23)cc1	-0.8	59.9	6.2	24.0	-11.1	/
C[C@H](CO)N1C[C@H](C)[C@H](CN(C)Cc2ccc(C(=O)Nc3ccccc3N)cc2)Oc2ccc(NS(=O)(=O)c3cccs3)cc2C1=O	/	/	/	53.9*	/	-4.1%
CCOc1ccc(-c2cc(CCCC(=O)N3CCN(c4ccc(OC)cc4)CC3)no2)cc1	50.3*	-8.9	7.7	60.0*	22.5	-7.9%
Cc1c(N=C2NC(=O)/C(=C/c3ccc(O)cc3)S2)c(=O)n(-c2ccccc2)n1C	5.5	-16.3	14.8	/	-19.4	/
C[C@H](CO)N1C[C@H](C)[C@H](CN(C)Cc2ccc(Oc3ccccc3)cc2)Oc2ccc(NC(=O)Cn3cnnn3)cc2CC1=O	/	11.7	/	54.5*	/	-1.2%
SMILES	HIF-2a inh	PAX8 inh HTS	KKLEB cytotox	EWS-Fli block	CF NFkB inh	DNA binding
CCCCCCc1cc2cc(-c3nnc(-c4ccccc4OC)o3)c(=O)oc2cc1O	-8.4	11.9	-38.3	/	-29.8	/
COc1ccc2c3c([nH]c2c1)[C@H](CO)N(C(=O)Nc1ccccc1F)CC31CN(C(C)=O)C1	/	/	/	-8.2	/	/
C[C@@]12CCC=C[C@H]1[C@H](c1ccc(/C=C/c3ccccc3)cc1F)N(Cc1ccccc1)C2=O	19.4	13.5	-9.4	22.3	22.5	/
C[C@H]1CN([C@@H](C)CO)C(=O)CCCn2nncc2CO[C@@H]1CN(C)C(=O)Nc1ccccc1	/	-0.2	/	-10.6	/	/
Cc1noc(C)c1NC(=O)Nc1ccc2c(c1)C(=O)N(C)[C@@H]1CC[C@@H](CC(=O)N(C)C)O[C@@H]1CO2	/	10.7	/	-4.3	/	/
Nc1ccc(Cn2ccc3c4c(N)nc(N)nc4ccc32)cc1	35.9	69.6*	18.3	69.7*	-48.5	-0.7%
COc1cc(/C=N/NS(=O)(=O)c2ccc(C)cc2)ccc1OCc1cccc(C(=O)O)c1	31.8	91.3*	-5.6	79.4*	-4.2	-9.1%
NS(=O)(=O)c1ccc(NC(=O)c2cc(Cl)ccc2Cl)cc1	4.9	20.1	15.8	11.4	2.6	/
CC(=O)Nc1cccc(-c2ccnc3c2CC(C)(C(=O)NCc2ccc(N(C)C)cc2)O3)c1 (stereo not given)	-7.5	35.3	-7.2	54.4*	-14.7	-15.0%
C[C@H](CO)N1C[C@H](C)[C@@H](CN(C)S(=O)(=O)c2cn(C)cn2)Oc2cc(C#Cc3ccccc3)ccc2S1(=O)=O	/	/	/	-1.6	/	/
CCN1C/C(=C/c2ccc(N3CCOCC3)cc2)C(=O)/C(=C/c2ccc(N3CCOCC3)cc2)C1	93.2*	31.2	2.6	70.4*	-16.7	15.4µM*
Cc1cccc(CN2C(=O)/C(=C\c3ccc(C(=O)NCCCN4CCN(C)CC4)cc3)Oc3ccccc32)c1	3.4	?	-27.9	65.0*	4.9	-13.1%
C[C@H]1CN([C@@H](C)CO)C(=O)c2cc(NS(=O)(=O)c3ccc(Cl)cc3)ccc2O[C@H]1CN(C)Cc1ccc(Cl)c(Cl)c1	/	80.6*	/	60.6*	/	-18.1%
Cc1c(Cc2ccc3c(c2)OCO3)sc(NC(=O)C(C)(C)C)c1C#N	-28.5	-11.0	-6.3	54.6*	21.1	-2.6%
COc1cc(-c2noc(C)c2C#Cc2nccn2C)cc(OC)c1OC	6.3	24.5	-19.5	51.5*	-4.8	-9.4%
Cc1cc(N)n2nc(C)c(-c3ccc(Cl)cc3)c2n1	0.2	14.4	-19.0	-11.0	2.9	/
